# PubChem BioAssay (NCATS)
# Inconclusive results are not listed. Activity calls are given as the source filed them. Calls follow the shape of the dose curve; as a rule, active = well fitted cell-killing curve with a large enough effect; inconclusive = small, poorly fitted or top-dose-only effect; inactive = flat fitted curve, though single readings scatter. Peptide text beside a SMILES is read from it. * marks the point of attachment. Hexanoyl = CCCCCC(=O)*
# Experiment: U-118MG Cancer Cell Toxicity qHTS against the NCATS CANVASS Library (AID 1347351)
# Details: U-118MG viability, CellTiter-Glo luminescence, 72 h; series mostly up to 38.3 µM; activity change, negative = cytotoxicity: at the top concentration; outcome: at the top concentration
# How it was run: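 Toxicity is measured over 72 h of compound exposure at 37 degrees C under 5% CO2. Each well holds 1000 cells, pre-incubated for 4 hours before dosing across an 11-point range. CellTiter-Glo luminescence gives viability.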
# % is scaled to controls: 0 for no effect and ±100 for the full control effect; potency is read from the fitted curve at half-maximal effect.
Structure (SMILES),"activity change, negative = cytotoxicity",Potency,outcome
CC(=O)N[C@H](C)c1nc(/C=C/C=C/C(=O)CC2CC(=O)CC[C@]2(C)O)cs1 (stereo partly specified),2.89% (inactive),,
CN1C(=O)C(=O)N2C(=C[C@]3(c4c[nH]c5ccccc45)c4ccccc4N[C@H]23)C1=O,-2.28% (inactive),,
CN1CC[C@]23c4ccccc4N[C@H]1[C@]21CCN(C)[C@H]3Nc2ccccc21,-7.89% (inactive),,
C/C=C1/C2=CCCN3C(=O)O[C@H]([C@H]1O)[C@H]23,-0.213% (inactive),,
O=C1CC(c2ccc(O)cc2)Oc2ccccc21 (stereo unspecified),-11.1% (inactive),,
COC1C(C)OC(OCC23C[C@@H]4[C@H](C)CC[C@H]4C4(C=O)CC2C=C(C(C)C)C34C(=O)O)[C@@H](O)[C@H]1O (stereo partly specified),4.67% (inactive),,
CN1CC[C@@]2([C@@]34CCN(C)[C@@H]3Nc3ccccc34)c3ccccc3N[C@@H]12,-21.9% (inactive),,
COc1ccc(-c2oc3cc(OC)cc(OC)c3c(=O)c2O)cc1,1.24% (inactive),,
Cc1cc(O)cc2c1C(=O)c1c(O)cc(O)cc1C2=O,-6.51% (inactive),,
C=C(Cl)[C@](Cl)(CBr)CC[C@@H](Br)C(C)(C)Cl,,8.41 µM (active),
C=C[C@]1(C)CC[C@@H]([C@H](C)C(=O)CC=C(C)C)O1,-6.24% (inactive),,
CC[C@@H]1C[C@@]2(CC)OC(=O)[C@@]3(CC)[C@H](CC)[C@@H]1[C@@H]23,-7.87% (inactive),,
[C-]#[N+][C@@]12C(=O)[C@@H]3[C@@H](O[C@@]4(C(=O)N(C)c5cccc1c54)C3(C)C)C(=O)[C@@]2(C)C=C,2.41% (inactive),,
COC(=O)c1cccc2oc(-c3cccc4oc(-c5c(C)cccc5O)nc34)nc12,-24.7% (inactive),,
C[C@@]12CCC[C@@](C)(C(=O)OP(=O)(O)OC[C@H]3O[C@@H](n4cnc5c(N)ncnc54)[C@H](O)[C@@H]3O)[C@H]1C[C@@H](O)[C@@]13C[C@@H](CC[C@@H]21)[C@](C)(O)C3,,,inactive
CCC(C)=C1OC(=O)[C@H](C)[C@H](O)[C@H](Cc2cccnc2)NC(=O)C(NC(=O)c2ncccc2O)C(C)OC1=O (stereo partly specified),-5.34% (inactive),,
C[C@@]12CCC[C@@](C)(C(=O)O)[C@H]1CC[C@@]13C[C@@H](CC[C@H]12)[C@](C)(O)C3,-7.3% (inactive),,
O=C1OC(CCO)c2cccc(O)c21 (stereo unspecified),4.41% (inactive),,

Structure (SMILES),"activity change, negative = cytotoxicity",Potency,outcome
COc1cc2ccc(=O)oc2c(O)c1O[C@@H]1O[C@H](CO)[C@@H](O)[C@H](O)[C@H]1O,-10.9% [at 22.9 µM] (inactive),,
C/C(=C\[C@@H](C)CC/C=C/CC/C=C/C(=O)O)[C@@H](O)[C@H](C)C(=O)CCCC1CC(=O)NC(=O)C1,-13% (inactive),,
CO[C@@H](C[C@@H](C)[C@@H](O)/C=C/C=C/CNC(=O)C(C)(C)[C@H](O)\C(C)=C/C=C\C=C\Cc1cnco1)[C@]1(O)[C@@H](C)C(=O)N(C)[C@@]12COC2=O,2.13% (inactive),,
O=C1CC(c2ccc(O)cc2)Oc2cc(O)cc(O)c21 (stereo unspecified),,,inactive
O=C1CC(c2ccc(O)cc2)Oc2cc(O)ccc21 (stereo unspecified),-21.6% (inactive),,
CN1CC[C@@]23c4ccccc4N[C@@H]1[C@@]21CCN(C)[C@@H]3Nc2ccccc21,-2.06% (inactive),,
C[C@@]12CCC[C@@](C)(C(=O)O)[C@H]1C[C@@H](O)[C@@]13C[C@@H](CC[C@@H]21)[C@](C)(O)C3,-26.1% (inactive),,
O=Cc1ccc2n1C[C@]1(OC2)O[C@H](CO)[C@@H](O)[C@@H]1O,4.62% (inactive),,
C=C[C@@]1(C)CC[C@@H]([C@H](C)C(C)=O)O1,-4.73% (inactive),,
C/C=C(/CO)C(=O)O[C@@H]1[C@H](O)[C@@H](C(=O)OC)O[C@@H]2C[C@H]3OC(n4cnc5c(N)ncnc54)[C@H](OC)[C@H]3O[C@@]12O (stereo partly specified),-2.46% (inactive),,
C/C=C/[C@H]1[C@H]2C(=O)c3c(O)c(C)c(O)c(C)c3[C@]1(C(=O)O)C(=O)C=C2C,-2.24% (inactive),,
C[C@@]12C[C@@H](C[C@@H]3C(=O)O[C@@H](c4ccoc4)[C@H](OC(=O)c4ccccc4)[C@@H]31)OC2=O,0.408% (inactive),,
C=C1CCC2C(C)(C(=O)O)CCC(CC/C(C)=C/C(=O)NC(CCC(N)=O)C(=O)O)[C@@]2(C)C1 (stereo partly specified),-1.5% (inactive),,
C=C1[C@@]2(C)CC3C4(C)CCC(O)C(C)(C)C4CCC3(C)[C@]1(C(=O)OC)C(=O)C(C)(O)C2=O (stereo partly specified),2.43% (inactive),,
CC(C)=CCC[C@]1(C)[C@H]2CC(=O)[C@@]3(CO3)[C@@H]1C2,3.58% (inactive),,
CCCCCC(=O)N[C@@H](CC(C)C)C(=O)N[C@H](C=O)CCC(=O)O (Hexanoyl-Leu-Glu-aldehyde),4.08% (inactive),,
COc1ccc([C@@H]2c3cc4c(cc3C(=O)C(C)C2C)OCO4)cc1OC (stereo partly specified),,,inactive
CC1(C)CC[C@]2(CO)CC[C@]3(C)C(=CCC4[C@@]5(C)CC[C@H](O)C(C)(C)C5CC[C@]43C)C2C1 (stereo partly specified),,,inactive
